# Measured values: the supplement of paper PMC12282887
# ± gives the standard deviation of the averaged measurements.
# How the values were obtained:
# Assay in all cases: promoter activity interaction Z-score (Lux/OD deviation from empty-vector control); higher = stronger promoter induction by the compound
# [1] = system: E. coli BW25113 robp lux reporter; conditions: 2.3 µg/ml
# Procedure, shortened: (§1)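 At 37°C, E. coli BW25113 reporter cultures in 40 µl LB Lennox in 384-well plates were read for OD600 and luminescence every 30 min for 12 h. Windows were 0–8 h for wild type and 1–9 h for deletion strains, and wells under 10% of the median growth value were removed. The score is the Z-transformed residual of growth-normalised luminescence against a control fit.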
# [2] = system: E. coli BW25113 soxSp lux reporter
# Procedure, shortened: as §1
# [3] = system: E. coli BW25113 tolCp lux reporter
# Procedure, shortened: as §1
# [4] = 0.29 µg/ml, genetic background: wild type
# [5] = 0.29 µg/ml, genetic background: ΔmarA
# [6] = 0.29 µg/ml, genetic background: Δrob
# [7] = 0.29 µg/ml, genetic background: ΔsoxS
# [8] = 0.58 µg/ml, genetic background: wild type
# [9] = 0.58 µg/ml, genetic background: ΔmarA
# [10] = 0.58 µg/ml, genetic background: Δrob
# [11] = 0.58 µg/ml, genetic background: ΔsoxS
# [12] = 1.2 µg/ml, genetic background: wild type
# [13] = 1.2 µg/ml, genetic background: ΔmarA
# [14] = 1.2 µg/ml, genetic background: Δrob
# [15] = 1.2 µg/ml, genetic background: ΔsoxS
# [16] = 2.3 µg/ml, genetic background: wild type
# [17] = 2.3 µg/ml, genetic background: ΔmarA
# [18] = 2.3 µg/ml, genetic background: Δrob
# [19] = 2.3 µg/ml, genetic background: ΔsoxS
compound,measurement,setting,value
COc1cccc2c1C(=O)c1c(O)c3c(c(O)c1C2=O)C[C@@](O)(C(=O)CO)C[C@@H]3O[C@H]1C[C@H](N)[C@H](O)[C@H](C)O1 [Doxorubicin],promoter activity interaction Z-score,[1]; genetic background: wild type,0.943 ± 0.18
same,promoter activity interaction Z-score,[1]; genetic background: ΔmarA,0.445 ± 0.36
same,promoter activity interaction Z-score,[1]; genetic background: Δrob,-0.208 ± 0.44
same,promoter activity interaction Z-score,[1]; genetic background: ΔsoxS,0.518 ± 0.087
same,promoter activity interaction Z-score,[2]; [4],0.269 ± 0.063
same,promoter activity interaction Z-score,[2]; [5],0.0336 ± 0.05
same,promoter activity interaction Z-score,[2]; [6],-0.322 ± 0.09
same,promoter activity interaction Z-score,[2]; [7],0.15 ± 0.14
same,promoter activity interaction Z-score,[2]; [8],0.223 ± 0.25
same,promoter activity interaction Z-score,[2]; [9],0.0456 ± 0.13
same,promoter activity interaction Z-score,[2]; [10],0.138 ± 0.19
same,promoter activity interaction Z-score,[2]; [11],0.329 ± 0.29
same,promoter activity interaction Z-score,[2]; [12],0.245 ± 0.26
same,promoter activity interaction Z-score,[2]; [13],-0.00668 ± 0.18
same,promoter activity interaction Z-score,[2]; [14],-0.0803 ± 0.088
same,promoter activity interaction Z-score,[2]; [15],-0.0415 ± 0.028
same,promoter activity interaction Z-score,[2]; [16],0.426 ± 0.46
same,promoter activity interaction Z-score,[2]; [17],0.0221 ± 0.059
same,promoter activity interaction Z-score,[2]; [18],-0.22 ± 0.18
same,promoter activity interaction Z-score,[2]; [19],0.285 ± 0.86
same,promoter activity interaction Z-score,[3]; [4],0.409 ± 0.23
same,promoter activity interaction Z-score,[3]; [5],0.025 ± 0.4
same,promoter activity interaction Z-score,[3]; [6],-1.33 ± 0.07
same,promoter activity interaction Z-score,[3]; [7],-0.509 ± 0.71
same,promoter activity interaction Z-score,[3]; [8],0.591 ± 0.37
same,promoter activity interaction Z-score,[3]; [9],0.129 ± 0.57
same,promoter activity interaction Z-score,[3]; [10],-0.418 ± 0.28
same,promoter activity interaction Z-score,[3]; [11],0.558 ± 0.63
same,promoter activity interaction Z-score,[3]; [12],0.186 ± 1.3
same,promoter activity interaction Z-score,[3]; [13],-0.979 ± 0.47
same,promoter activity interaction Z-score,[3]; [14],-0.8316 ± 0.0065
same,promoter activity interaction Z-score,[3]; [15],-0.712 ± 0.47
same,promoter activity interaction Z-score,[3]; [16],-0.527 ± 0.035
same,promoter activity interaction Z-score,[3]; [17],-0.261 ± 0.0072
same,promoter activity interaction Z-score,[3]; [18],-1.42 ± 0.035
same,promoter activity interaction Z-score,[3]; [19],0.704 ± 0.5
